Assay [1] addresses Luciferin 4-monooxygenase (Photinus pyralis) (UniProt P08659). Briefly: Biochemical firefly luciferase enzyme assay for NPC (AID 624030).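 Note: purified P. pyralis luciferase at 10 nM with luciferin and ATP substrate; nearly all actives have a fitted effect of over 70% in size.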 Conditions: purified P. pyralis luciferase, luminescence, 5 min; series mostly up to 58.6 µM. In a few lines: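 Direct inhibition of firefly luciferase enzyme (10 nM final, 50 mM Tris Acetate) assessed by luminescence within 5 minutes. Percent activity scaled between DMSO and PTC124 positive control, with concentration-effect curves classified by fit quality and response.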

A short description of assay [2]: S16 Schwann cell viability assay (CellTiter-Glo assay) (AID 624031). Note: potency is the fitted concentration of half-maximal effect; nearly all actives have a fitted effect of over 70% in size. The conditions noted are these: S16 rat Schwann cells viability, 24 h; series mostly up to 25.7 µM. The method, boiled down:
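Rat S16 Schwann cells without reporter constructs received compound or DMSO for 24 h at 37 °C under 5% CO2. Cellular ATP was then quantified by CellTiter-Glo luminescence, with vehicle wells defined as 0% activity and cell-free wells as reference.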
In general terms: In ATP-based viability assays light output follows the ATP content of the culture.

Assay [3] can be described thus: S16 Schwann cell PMP22 intronic element firefly luciferase assay (AID 624032). Note: potency is the fitted concentration of half-maximal effect; nearly all actives have a fitted effect of over 30% in size. Conditions: S16 rat Schwann cells, PMP22 element FLuc, 24 h; series mostly up to 25.7 µM. In a few lines: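 Luciferase reporter of PMP22 intronic-element expression in stably transfected S16 rat Schwann cells, read by ONE-Glo luminescence after 24 h compound exposure at 37 C. Activity scaled between DMSO (0%) and positive-control PTC124; concentration-effect curves quality-classified.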

Assay [4] has as its target Guanine nucleotide-binding protein G(i) subunit alpha-1 (Homo sapiens) (UniProt P63096). Briefly: qHTS Assay for Inhibitors of RGS12 GoLoco Motif Activity (Green Fluorophore) (AID 879).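 Note: negative values mean loss of peptide binding seen as reduced polarization.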 Conditions: Galphai1/FITC-RGS12 GoLoco peptide, fluorescence polarization; series mostly up to 57.1 µM. The method, boiled down:
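A drop in FITC polarization marked displacement of the FITC-tagged RGS12 GoLoco peptide (10 nM) from Gαi1 (50 nM). Compounds were incubated 10 min at room temperature in Tris pH 7.5 buffer containing 150 mM NaCl, 0.1 mM GDP and 0.05% NP40; unlabeled peptide titration served as control.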
On the technique in general: Quantitative high-throughput screening tests each substance at several concentrations.

Assay [5] deals with Muscarinic acetylcholine receptor M1 (Rattus norvegicus) (UniProt P08482). The assay can be described thus: qHTS Assay for Antagonists of Acetylcholine Muscarinic M1 Receptor: Measurement of IP-One Response (AID 944). Note: nearly all actives have a fitted effect of over 75% in size. The conditions noted are these: CHO-M1 cells, IP-One HTRF, antagonist mode; series mostly up to 46.1 µM. The method, boiled down:
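Read-out: HTRF competition between d2-IP1 and Eu-cryptate anti-IP1 antibody, emission 620 and 665 nm. Stimulus was carbachol, EC80 (200 nM), for 30 min in M1-CHO cells (rat receptor), after 10 min compound pre-treatment.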

The target in assay [6] is Pyruvate kinase (Leishmania mexicana) (UniProt Q27686). Briefly: qHTS Validation Assay for Inhibitors of Leishmania Mexicana Pyruvate Kinase (AID 945). The conditions noted are these: purified L. mexicana pyruvate kinase, enzyme activity, E451W mutant enzyme; series mostly up to 57.5 µM. In a few lines:
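An endpoint luciferase assay: 0.2 nM LmPYK E451W turns over 0.5 mM PEP with 0.1 mM ADP for 1 h at room temperature, pH 7.2, before PKLight addition. Values are normalized to DMSO-only wells.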

Assay [7] has as its target Pyruvate kinase PKM (Homo sapiens) (UniProt P14618). The assay can be described thus: qHTS Assay for Activators of Human Muscle Pyruvate Kinase (AID 954; active = well fitted curve in the direction sought with a large enough effect, not every such curve was filed as active). The conditions noted are these: purified human muscle pyruvate kinase, luciferase-coupled luminescence, 1 h; series mostly up to 57.5 µM. In a few lines: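 PKM2, human, >95% pure, 0.1 nM; PEP 0.5 mM (Km), ADP 0.1 mM; 50 mM imidazole pH 7.2, 50 mM KCl, 0.01% Tween 20, 0.05% BSA; 1 h RT; luciferase luminescence readout.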

Assay [8] addresses Alpha-galactosidase A (Homo sapiens) (UniProt P06280). The assay can be described thus: Counterscreen for Glucocerebrosidase Inhibitors: qHTS Assay for Human alpha-Galactosidase at pH 4.5 (AID 992). The conditions noted are these: purified enzyme, fluorogenic substrate; series mostly up to 76.9 µM. In a few lines: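 Fluorogenic 4-MU alpha-D-galactoside (80 uM) hydrolysis, 2 nM enzyme, pH 4.5 citrate buffer + 0.005% Tween-20; 20 min RT; NaOH/glycine pH 10 stop; Ex365/Em440. Compounds titrated 0.7 nM–77 uM; Hill-equation AC50.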

Assay [9] addresses alpha-glucosidase (Oryza sativa, rice) (UniProt Q653V4). Briefly: Counterscreen for Glucocerebrosidase Inhibitors: qHTS Assay for Rice alpha-Glucosidase at pH 5.0 (AID 997). The conditions noted are these: rice alpha-glucosidase enzyme activity; series mostly up to 76.9 µM. In a few lines:
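Endpoint fluorogenic assay at pH 5.0: compounds (0.7 nM to 77 uM) titrated against 4 nM rice enzyme and 400 uM 4-MU-alpha-glucoside for 20 min at room temperature; NaOH/glycine stop, read ex 365/em 440 nm, Hill-fitted AC50.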
On the technique in general: The purpose of a counterscreen is to sort out artefacts and off-target activity.

Molecules are shown by their SMILES. Inconclusive results are not listed. Activity calls are given as the source filed them. Unless noted, calls come from the whole dose curve; as a rule, active = well fitted curve in the direction sought with a large enough effect; inconclusive = small, poorly fitted or top-dose-only effect, or another doubt; inactive = no such curve, though single readings can be large; an effect the other way counts as inactive or inconclusive.

Chain of Pyruvate kinase PKM (Homo sapiens) (P14618 whole entry, looked up): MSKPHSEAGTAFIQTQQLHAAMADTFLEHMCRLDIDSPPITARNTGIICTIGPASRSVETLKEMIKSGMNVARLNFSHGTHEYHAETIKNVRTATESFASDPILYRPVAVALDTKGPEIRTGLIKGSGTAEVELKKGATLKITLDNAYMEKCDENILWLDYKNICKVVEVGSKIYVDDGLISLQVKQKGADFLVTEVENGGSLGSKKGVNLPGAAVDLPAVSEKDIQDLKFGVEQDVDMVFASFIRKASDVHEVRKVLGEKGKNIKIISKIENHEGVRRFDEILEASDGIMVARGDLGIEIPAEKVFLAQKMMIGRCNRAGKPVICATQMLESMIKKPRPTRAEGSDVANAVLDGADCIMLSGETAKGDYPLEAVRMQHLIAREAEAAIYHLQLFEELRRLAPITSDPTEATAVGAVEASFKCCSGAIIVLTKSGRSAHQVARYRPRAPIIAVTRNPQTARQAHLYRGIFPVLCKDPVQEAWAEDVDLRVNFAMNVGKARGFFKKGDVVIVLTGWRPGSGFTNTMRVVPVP
Chain of Luciferin 4-monooxygenase (Photinus pyralis) (P08659 whole entry, looked up): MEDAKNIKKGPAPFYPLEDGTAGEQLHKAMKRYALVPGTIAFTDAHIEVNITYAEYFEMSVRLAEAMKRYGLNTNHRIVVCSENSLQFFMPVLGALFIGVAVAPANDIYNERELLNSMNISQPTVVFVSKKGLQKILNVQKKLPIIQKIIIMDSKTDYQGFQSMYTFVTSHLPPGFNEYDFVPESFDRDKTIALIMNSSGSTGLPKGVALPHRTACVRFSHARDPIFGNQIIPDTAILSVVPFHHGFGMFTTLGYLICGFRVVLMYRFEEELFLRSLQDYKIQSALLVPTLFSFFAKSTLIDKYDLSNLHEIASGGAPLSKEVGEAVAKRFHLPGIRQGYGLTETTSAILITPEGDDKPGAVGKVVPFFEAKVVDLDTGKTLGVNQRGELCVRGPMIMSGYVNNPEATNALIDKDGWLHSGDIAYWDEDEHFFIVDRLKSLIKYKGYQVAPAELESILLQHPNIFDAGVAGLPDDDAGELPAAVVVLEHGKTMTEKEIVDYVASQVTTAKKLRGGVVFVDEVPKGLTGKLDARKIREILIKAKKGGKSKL
Chain of Guanine nucleotide-binding protein G(i) subunit alpha-1 (Homo sapiens) (P63096 whole entry, looked up): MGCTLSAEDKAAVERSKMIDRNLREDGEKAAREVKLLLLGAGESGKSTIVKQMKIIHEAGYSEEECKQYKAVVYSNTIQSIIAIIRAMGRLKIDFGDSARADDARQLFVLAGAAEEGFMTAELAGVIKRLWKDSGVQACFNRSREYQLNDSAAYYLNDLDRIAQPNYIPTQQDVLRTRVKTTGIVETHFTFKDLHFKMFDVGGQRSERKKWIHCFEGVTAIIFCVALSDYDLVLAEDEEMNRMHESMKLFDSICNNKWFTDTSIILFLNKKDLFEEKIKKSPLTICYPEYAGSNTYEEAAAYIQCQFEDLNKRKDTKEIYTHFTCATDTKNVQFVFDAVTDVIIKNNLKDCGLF
Chain of Alpha-galactosidase A (Homo sapiens) (P06280 whole entry, looked up): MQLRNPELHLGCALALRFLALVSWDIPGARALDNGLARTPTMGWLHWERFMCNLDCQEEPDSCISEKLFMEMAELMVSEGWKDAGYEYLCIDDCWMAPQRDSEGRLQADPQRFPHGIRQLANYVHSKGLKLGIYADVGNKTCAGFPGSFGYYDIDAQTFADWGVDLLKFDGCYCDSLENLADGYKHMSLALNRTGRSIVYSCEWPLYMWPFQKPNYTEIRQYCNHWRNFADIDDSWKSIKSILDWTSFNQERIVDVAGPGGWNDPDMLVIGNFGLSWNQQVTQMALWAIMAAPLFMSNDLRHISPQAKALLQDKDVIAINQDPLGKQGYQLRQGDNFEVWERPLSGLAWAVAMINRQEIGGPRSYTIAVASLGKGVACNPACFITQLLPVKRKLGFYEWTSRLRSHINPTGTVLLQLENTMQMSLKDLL
Chain of Muscarinic acetylcholine receptor M1 (Rattus norvegicus) (P08482 whole entry, looked up): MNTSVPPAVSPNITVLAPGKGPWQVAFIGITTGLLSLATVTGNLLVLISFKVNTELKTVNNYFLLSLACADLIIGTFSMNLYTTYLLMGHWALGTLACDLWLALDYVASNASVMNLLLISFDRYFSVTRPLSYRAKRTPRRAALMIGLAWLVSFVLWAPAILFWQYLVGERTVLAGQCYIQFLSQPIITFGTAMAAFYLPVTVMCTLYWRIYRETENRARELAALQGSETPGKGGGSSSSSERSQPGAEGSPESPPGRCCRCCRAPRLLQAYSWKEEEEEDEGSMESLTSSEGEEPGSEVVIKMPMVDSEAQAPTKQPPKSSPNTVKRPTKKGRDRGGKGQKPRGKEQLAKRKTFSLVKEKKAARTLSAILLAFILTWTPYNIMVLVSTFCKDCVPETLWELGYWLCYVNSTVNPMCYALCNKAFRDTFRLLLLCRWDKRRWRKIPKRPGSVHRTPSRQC
Chain of Pyruvate kinase (Leishmania mexicana) (Q27686 2-499 E452W): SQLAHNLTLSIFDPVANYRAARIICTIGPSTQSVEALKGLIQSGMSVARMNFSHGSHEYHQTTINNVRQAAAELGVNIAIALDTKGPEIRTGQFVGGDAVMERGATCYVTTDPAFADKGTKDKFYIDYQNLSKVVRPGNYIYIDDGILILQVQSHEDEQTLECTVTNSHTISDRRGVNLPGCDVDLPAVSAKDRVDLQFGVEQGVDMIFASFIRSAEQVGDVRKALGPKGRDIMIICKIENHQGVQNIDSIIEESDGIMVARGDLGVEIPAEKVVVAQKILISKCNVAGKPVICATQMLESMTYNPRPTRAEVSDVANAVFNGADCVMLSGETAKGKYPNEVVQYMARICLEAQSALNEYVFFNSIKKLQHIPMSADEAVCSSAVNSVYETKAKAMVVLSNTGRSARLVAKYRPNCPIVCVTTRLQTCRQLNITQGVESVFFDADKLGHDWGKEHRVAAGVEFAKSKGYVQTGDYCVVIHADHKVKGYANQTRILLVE

Take `Cc1cc(/C=C\c2ccc3cc(N(C)C)ccc3[n+]2C)c(C)n1-c1ccccc1`: in assay [1], the compound was classed as inactive. The values for the Potency in [2] and in [3] were 15.5 µM (active) and 0.0309 µM (active), respectively.

`NC(=NCc1ccc(Cl)c(Cl)c1)NC(=O)c1nc(Cl)c(N)nc1N`: the Potency entry in assay [4] and in [5] was “inactive” in each case. Also, the outcome in assay [6], in assay [7], in assay [8] and in [9] was inactive.

The values above are taken from PubChem BioAssay (NCATS).
